Screens as filed in PubChem BioAssay.
CYP2C19 act: human CYP2C19 activators, primary screen, biochemical, luminescence. Cytochrome P450 2C19 (Homo sapiens), P33261. activation factor at 5 µM. recombinant CYP2C19, luciferin-H EGE luminescence; active compounds read high; 0 = fully inhibited enzyme, 1 = untreated enzyme. 96,000 tested, under 10 active;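 active = activation factor of at least 2 at 5 µM in the primary screen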;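 also: 0 = wells with 2.5 mM tranylcypromine and 1 = vehicle-only wells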
CYP2C9 act: human CYP2C9 activators, primary screen, biochemical, luminescence; Cytochrome P450 2C9 (Homo sapiens), P11712; 96,000 compounds, 1.4% hits; activation factor at 5 µM; recombinant CYP2C9, luciferin-H conversion; active compounds read high; factor 1 = untreated enzyme, 0 = blocked;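 active = activation factor of 2 or more for CYP2C9 at a 5 µM dose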;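 also: 0 = sulfaphenazole-blocked wells and 1 = vehicle-only wells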
Target sequence (P11712 whole entry, looked up): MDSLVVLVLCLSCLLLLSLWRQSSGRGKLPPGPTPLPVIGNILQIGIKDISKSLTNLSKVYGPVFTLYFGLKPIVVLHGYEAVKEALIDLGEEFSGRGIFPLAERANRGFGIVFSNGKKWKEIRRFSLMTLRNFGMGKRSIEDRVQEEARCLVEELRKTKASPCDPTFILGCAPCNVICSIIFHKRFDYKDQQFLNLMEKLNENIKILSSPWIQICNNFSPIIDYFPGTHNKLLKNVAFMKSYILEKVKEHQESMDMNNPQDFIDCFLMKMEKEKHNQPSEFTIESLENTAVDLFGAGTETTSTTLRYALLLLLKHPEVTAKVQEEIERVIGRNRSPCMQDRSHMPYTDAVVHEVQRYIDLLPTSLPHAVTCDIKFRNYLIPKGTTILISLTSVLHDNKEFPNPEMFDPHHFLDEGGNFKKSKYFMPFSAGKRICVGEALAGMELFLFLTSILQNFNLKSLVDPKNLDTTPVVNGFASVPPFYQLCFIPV
sEH activator: soluble epoxide hydrolase activators, primary screen, biochemical, human sEH. AID 717, 2007. purified human sEH enzymatic activity, activator screen. activation, % at 2 µM. Bifunctional epoxide hydrolase 2 (Homo sapiens), P34913. 91,000 compounds, 0.04% hits; in the data active = activation above about 37%
sEH inhibitor: soluble epoxide hydrolase inhibitors, primary screen, biochemical, human sEH | Bifunctional epoxide hydrolase 2 (Homo sapiens), P34913 | recombinant human sEH enzymatic activity assay | inhibition, % at 2 µM | 91,000 compounds, 0.34% hits | AID 707, 2007; in the data active = inhibition above about 80%
CYP2C19 inh: blockers of cytochrome P450 2C19 activity – biochemical, luminescence, ADME assay, primary screen; P33261; CYP2C19 Supersomes, luciferin-H EGE luminescence, 30 min; inhibition, % at 5 µM; 96,000 compounds, 21% hits; AID 778, 2007;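 active = CYP2C19 inhibition above a set limit at 5 µM in the primary screen, cut at about 50% in these data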;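 also: plate controls were negative control wells for no effect and 2.5 mM tranylcypromine positive control for full effect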
CYP2C9 inhib: blockers of cytochrome P450 2C9 activity – biochemical, luminescence, ADME assay, primary screen; inhibition, % at 5 µM; 96,000 compounds, 20% hits; CYP2C9 Supersomes, luciferin-H conversion; P11712;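 active = blocking of liver enzyme CYP2C9 beyond about 50% at 5 µM, limit read from the data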
* hit, by the source's call; x = not tested or not shown. Shown are actives, neighbours in structure and some others; about 27% of the full set was active somewhere.

SMILES	CYP2C19 act	CYP2C9 act	sEH activator	sEH inhibitor	CYP2C19 inh	CYP2C9 inhib
O=C(c1ccc(-n2cccc2)cc1)N1CCN(Cc2ccccc2)CC1	0.9	1	9	-6	14	5
CCOC(=O)N1CCC(NC(=O)CN2C(=O)CCSc3ccccc32)CC1	0.9	0.9	x	x	12	8
CC(NC(=O)CC(O)(C(F)(F)F)C(F)(F)F)c1ccccc1 (stereo not given)	0.2	0.4	1	3	78*	57*
CC(C)n1nc(C(=O)OCC(=O)c2c[nH]c3ccccc23)c2ccccc2c1=O	0.8	0.8	8	-6	18	22
COc1ccc(NC(=O)Cc2nn(C)c(=O)c3ccccc23)c2ncccc12	1	0.9	x	x	4	11
O=C(NCCCN1CCN(CCCNC(=O)c2ccccc2F)CC1)c1ccccc1F	1.1	1.3	-13	11	-14	-31
CC(C)CC(C(=O)N1CCc2ccccc2C1)N1C(=O)c2ccccc2C1=O (stereo not given)	0.7	0.8	-1	4	34	25
Cc1ccc(C(=O)CCNc2ccc(F)c(Cl)c2)o1	0.3	0.9	x	x	66*	12
NC(=O)CSc1nnc(-c2ccc(O)cc2)n1Cc1ccco1	x	x	1	1	x	x
CCOC(=O)C1=C(c2ccccc2)NC(SC)=C(C#N)C1c1ccco1 (stereo not given)	0.6	0.2	18	-16	45	78*
O=C1S/C(=C/c2ccc(N3CCOCC3)o2)C(=O)N1Cc1ccc(F)cc1	0.8	1	8	-9	25	0
CC(NC(=O)C1CCCN(S(=O)(=O)c2cccs2)C1)c1ccccc1 (stereo not given)	0.4	0	-29	29	59*	95*
Cc1cccc2cc(CN(Cc3cccnc3)C(=O)c3ccccc3F)c(Cl)nc12	0.3	0.4	6	-6	68*	55*
O=S(=O)(NCC1CCCO1)c1ccc(Cl)c(C(F)(F)F)c1 (stereo not given)	0.3	3.9*	0	4	66*	-290
COc1ccc(/C=N/NC(=O)CSc2nnc(CCCc3ccc(OC)c(C)c3)o2)cc1	0.2	0.2	-26	28	78*	84*
Cc1ccc(NC(=O)CCCCCC2NC(=O)NC2C)cc1 (stereo not given)	0.4	1.5	-5	4	61*	-48
N#Cc1c(N2CCN(C(=O)c3ccco3)CC2)nc(-c2ccccc2)c2c1CCCC2	0.1	0.1	5	-6	88*	86*
CCOC(=O)CSc1nnc(CNC(=O)Cc2ccccc2)n1C	1.1	1.1	-3	1	-12	-12
Cn1c(=O)oc2cc(S(=O)(=O)N3CCN(c4cccc(Cl)c4)CC3)ccc21	0.9	1	x	x	13	-3
CS(=O)(=O)N(CCc1ccccc1)CC(=O)N1CCc2ccccc2C1	0.3	0.5	7	-4	68*	54*
COc1ccc(/C(O)=C2/C(=O)C(=O)N(CCN(C)C)C2c2ccc(F)cc2)cc1Cl (stereo not given)	0.9	1	-3	4	12	-1
CC(C)CCn1c(=O)c2ccccc2n2c(CN3C(=O)NC4(CCC(C)CC4)C3=O)nnc12 (stereo not given)	1	0.9	11	-13	0	13
COc1cc(-c2nnc(COC(=O)c3c4c(nc5ccccc35)CCCC4)o2)cc(OC)c1OC	0.3	0.2	-11	11	68*	79*
CN(CC(=O)NCCN1CCN(Cc2ccccc2)CC1)S(=O)(=O)c1cccc2nsnc12	1.1	1.1	4	-4	-6	-5
Cc1onc(-c2ccccc2)c1C(=O)NCc1cccnc1	0.4	0.7	x	x	59*	25
SMILES	CYP2C19 act	CYP2C9 act	sEH activator	sEH inhibitor	CYP2C19 inh	CYP2C9 inhib
O=C(Nc1ccccc1F)c1ccc(-n2cncn2)nc1	0	0.3	-9	7	97*	69*
COc1ccccc1N1CCN(C(=O)CSc2nc3ccccc3o2)CC1	0.4	0.7	-8	6	64*	34
O=C(CN1C(=O)C2C3C=CC(C3)C2C1=O)NCc1ccco1 (stereo not given)	x	x	17	-13	x	x
COc1ccc(OC(C)C(=O)NCc2cccnc2)cc1 (stereo not given)	0.6	0.7	10	-10	37	35
CC1CC1C(=O)Nc1nc(-c2ccccc2)cs1 (stereo not given)	0.8	0.6	-3	5	16	40
COC(=O)C1=C(C(=O)OC)C2(OC1c1cccc(F)c1)C(=O)c1ccccc1C2=O (stereo not given)	0.8	0.7	14	-12	20	29
Clc1ccccc1-c1ccc(CN2CCN(c3ccccc3)CC2)o1	0.3	0.4	-2	3	74*	64*
COc1cccc(-c2nn(-c3ccccc3)cc2/C=C\C(=O)c2cccs2)c1	0.7	0.4	5	-3	33	58*
O=C(Cc1c[nH]c2ccccc12)Nc1nc2ccccc2[nH]1	0.5	0.4	3	0	54*	58*
c1ccc2c(CSc3nnc(-c4ccncc4)o3)cccc2c1	0	0.1	11	-12	96*	91*
C/C=C/C(=O)Nc1ccccc1Br	0.9	1	-7	7	7	-1
CCNC(=O)CSc1nnc(-c2ccc(OC)cc2)n1CC(C)C	0.9	0.8	2	-3	11	21
CCN(CC)C(=O)c1sc2nc(-c3ccncc3)[nH]c(=O)c2c1C	0.4	0.8	x	x	63*	21
O=C(N/N=C/c1cc([N+](=O)[O-])ccc1N1CCNCC1)c1ccc([N+](=O)[O-])cc1	0.9	1	6	-9	6	4
CC(=O)NCCn1c(SCC(=O)c2ccccc2)nc2ccccc2c1=O	0.3	0.4	-12	11	71*	55*
CCn1cc(Br)c(C(=O)Nc2ccc(Cl)cc2Cl)n1	0.3	0.5	2	-5	74*	46
COc1ccc(C(=O)N(CN2CCCC2=O)c2nccs2)cc1OC	1	0.9	x	x	1	9
CSc1nc2nc3c(cn2n1)C(=O)CC(c1ccccc1)C3 (stereo not given)	0.5	0.5	-1	1	51*	50
Cc1nnc(NC(=O)CSc2nnc(-c3ccc(S(=O)(=O)N4CCCC4)cc3)n2C)s1	x	x	5	-5	x	x
CCOCCCNC(=O)C(c1ccc(C)cc1)N(Cc1ccc2c(c1)OCO2)C(=O)c1cnccn1 (stereo not given)	0.8	1	1	-1	17	1
COc1ccc(S(=O)(=O)N2CCC(C(=O)NCc3ccccn3)CC2)cc1OC	1	1.2	9	-9	0	-17
